This is an account of results in PubChem BioAssay.

Assay [1] has as its system Wnt5a (protein binding on small-molecule microarray). Put plainly: small molecules binding Wnt5a protein – biophysical, small-molecule microarray, 635/667 nm fluorescence, primary screen (AID 1142).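 Also: fluorescence read at 667 nm with signal to noise per printed feature.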 The following applies: 635 nm fluorescence, higher = more signal.
A short description of assay [2]: ATP-based viability of Huh7 replicon cells – cell-based, CellTiter-Glo luminescence, basal, 48 h, cytotoxicity control for HCV replication inhibitor project, primary screen (AID 1143).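 Also: Huh7 hepatoma cells carrying a hepatitis C replication reporter with no stimulus; test concentration not given here.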 As to conditions: higher = more signal, called active from +8 up or from −8 down.
Assay [3] is described as follows: Pseudomonas biofilm growth suppression – PAO1 strain, BacTiter-Glo luminescence, LB-PBS, primary screen (AID 1144). The following applies: P. aeruginosa PAO1 biofilm, 12 h, higher = more signal.
A short description of assay [4]: basal CRE-LacZ reporter activity in PC12 – cell-based, unstimulated, primary screen (AID 1145). The following applies: no forskolin, luminescence, 4.5 h, higher = more signal, called active from +8 up or from −8 down.
The nature of assay [5]: forskolin-driven CRE-LacZ activity in PC12 – cell-based, CRE-LacZ reporter, forskolin-stimulated, primary screen (AID 1146).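 Also: PC12 cells with 6xCRE LacZ reporter stimulated by forskolin 10 µM; beta-galactosidase reporter signal reflecting CREB driven transcription.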 As to conditions: luminescence, 4.5 h, higher = more signal, called active from +8 up or from −8 down.
For assay [6], the target named is Streptavidin (Streptomyces avidinii) (UniProt P22629). Put plainly: compounds binding control protein streptavidin – biophysical, small-molecule microarray, 635/667 nm fluorescence, artefact control for SMM compound annotation, primary screen (AID 1147).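 Also: signal reflects streptavidin binding to arrayed compounds as a control protein.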 The following applies: higher = more signal.
Sequence of Streptavidin (Streptomyces avidinii) (P22629 whole entry, looked up): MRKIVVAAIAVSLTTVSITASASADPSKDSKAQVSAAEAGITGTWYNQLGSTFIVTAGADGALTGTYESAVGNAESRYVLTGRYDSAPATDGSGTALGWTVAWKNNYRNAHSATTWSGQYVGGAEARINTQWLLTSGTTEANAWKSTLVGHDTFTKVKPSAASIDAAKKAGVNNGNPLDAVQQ
Assay [7] is described as follows: probe aInhba binding on compound microarray – biochemical, small-molecule microarray, 635/667 nm fluorescence, primary screen (AID 1148).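 Also: score merges 667nm spot fluorescence with signal-to-noise for antibody binding to printed compounds.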 The following applies: higher = more signal.
Assay [8] addresses Torsin-1A (Homo sapiens) (UniProt O14656). Nature of the assay: TOR1A wild-type binding on microarray – cell lysate, small-molecule microarray, lysate, 635/667 nm, primary screen (AID 1149). As to conditions: COS7 hTOR1A-WT lysate, 635 nm fluorescence, higher = more signal.
The target is the same in assay [9]. Put plainly: torsin A mutant lysate binding on microarrays – cell lysate, small-molecule microarray, COS7 lysate, 635/667 nm fluorescence, primary screen (AID 1150).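 Also: score pools 667 nm emission and signal to noise measuring lysate protein binding.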 As to conditions: COS7 hTOR1A mutant lysate, 635 nm fluorescence, higher = more signal.
Assay [10] relates to Sonic hedgehog protein (Shh). Put plainly: Sonic hedgehog microarray binding compounds – biochemical, small-molecule microarray, 635/667 nm fluorescence, primary screen (AID 1151).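 Also: Shh protein binding to compounds spotted on small-molecule microarray slides; score combines spot fluorescence intensity with signal-to-noise across triplicate slides.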 The following applies: 635 nm fluorescence, higher = more signal.
A short description of assay [11]: optical density shifts of acrAB sulA E. coli – strain DRC41, OD650, 48 h, E. coli filamentation inducer project, primary screen (AID 1152).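 Also: E. coli MC1000 strain DRC41 lacking acrAB efflux pump and sulA.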 The following applies: higher = more signal, called active from +8 up or from −8 down.
A short description of assay [12]: probe aLefty1 binding on compound microarray – biochemical, small-molecule microarray, 635/667 nm fluorescence, primary screen (AID 1153).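 Also: score merges spot fluorescence with signal-to-noise ratio from the scanned slide images.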 As to conditions: higher = more signal.
The nature of assay [13]: plasmodial surface anion channel blockers, osmotic lysis – cell-based, P. falciparum Indochina, OD700, 1 h, primary screen (AID 1154). The following applies: P. falciparum Indochina infected RBC osmotic lysis, higher = more signal, called active from +8 up or from −8 down.
Assay [14] is described as follows: plasmodial surface anion channel blockers, osmotic lysis – cell-based, P. falciparum Indochina, OD700, 2 h, primary screen (AID 1155).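 Also: lysis reports solute entry through the parasite surface anion channel PSAC.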 As to conditions: P. falciparum Indochina infected erythrocytes, higher = more signal, called active from +8 up or from −8 down.
Assay [15] can be described thus: changes in parasitized red cell lysis, either direction – P. falciparum Indochina, OD700, 3 h, PSAC antagonist project, primary screen (AID 1156). As to conditions: P. falciparum-infected erythrocytes, osmotic lysis, higher = more signal, called active from +8 up or from −8 down.
Assay [16] in a line: plasmodial surface anion channel blockers, osmotic lysis – cell-based, P. falciparum Indochina, OD700, 18 h, primary screen (AID 1157). As to conditions: P. falciparum Indochina infected erythrocytes, osmotic lysis OD700, 18 h; higher = more signal, called active from +8 up or from −8 down.
The nature of assay [17]: S6 kinase pathway phospho-S6 level changes – cell-based, A549, cytoblot, luminescence, serum-stimulated, primary screen (AID 1158).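 Also: serum-stimulated A549 lung adenocarcinoma cells; signal is phosphorylated S6 detected by cytoblot immunostaining with HRP secondary.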 As to conditions: 5 h, higher = more signal.
Assay [18] concerns the target NADPH oxidase 2 (Homo sapiens) (UniProt P04839). Put plainly: compounds shifting NOX2 Amplex Red fluorescence – cell-based, HEK293-NOX2, PMA-stimulated, NOX inhibitor project, primary screen (AID 1159). Also: test concentration not given here. The following applies: 45 min, higher = more signal, called active from +8 up or from −8 down.
For assay [19], the target named is NADPH oxidase 4 (Homo sapiens) (UniProt Q9NPH5). Nature of the assay: compounds shifting NOX4 Amplex Red fluorescence – cell-based, HEK293-NOX4, tetracycline-induced, NOX inhibitor project, primary screen (AID 1160). The following applies: HEK293-NOX4, Amplex Red H2O2 fluorescence, 45 min; higher = more signal, called active from +8 up or from −8 down.
Sequence of NADPH oxidase 4 (Homo sapiens) (Q9NPH5 whole entry, looked up): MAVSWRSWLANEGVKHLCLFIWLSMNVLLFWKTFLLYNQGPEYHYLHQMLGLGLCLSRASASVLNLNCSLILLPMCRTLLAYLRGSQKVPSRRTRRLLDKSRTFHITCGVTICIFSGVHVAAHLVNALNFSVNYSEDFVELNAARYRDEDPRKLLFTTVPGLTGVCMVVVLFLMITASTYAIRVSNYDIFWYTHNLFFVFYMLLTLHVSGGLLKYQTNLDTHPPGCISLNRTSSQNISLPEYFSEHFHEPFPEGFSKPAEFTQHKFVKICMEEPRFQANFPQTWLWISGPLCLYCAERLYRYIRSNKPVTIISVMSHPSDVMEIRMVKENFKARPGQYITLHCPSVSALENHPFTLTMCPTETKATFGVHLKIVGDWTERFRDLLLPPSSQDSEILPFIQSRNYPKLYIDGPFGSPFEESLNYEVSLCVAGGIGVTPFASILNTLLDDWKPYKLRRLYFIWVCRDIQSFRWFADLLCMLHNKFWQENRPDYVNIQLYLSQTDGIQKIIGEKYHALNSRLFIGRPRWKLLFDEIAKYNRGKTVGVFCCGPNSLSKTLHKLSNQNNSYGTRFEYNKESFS
For assay [20], the target named is NADPH oxidase 5 (Homo sapiens) (UniProt Q96PH1). Put plainly: compounds shifting NOX5 Amplex Red fluorescence – cell-based, HEK293-NOX5, NOX inhibitor project, primary screen (AID 1161). The following applies: HEK293-NOX5, ionomycin, 45 min, higher = more signal.
Sequence of NADPH oxidase 5 (Homo sapiens) (Q96PH1 whole entry, looked up): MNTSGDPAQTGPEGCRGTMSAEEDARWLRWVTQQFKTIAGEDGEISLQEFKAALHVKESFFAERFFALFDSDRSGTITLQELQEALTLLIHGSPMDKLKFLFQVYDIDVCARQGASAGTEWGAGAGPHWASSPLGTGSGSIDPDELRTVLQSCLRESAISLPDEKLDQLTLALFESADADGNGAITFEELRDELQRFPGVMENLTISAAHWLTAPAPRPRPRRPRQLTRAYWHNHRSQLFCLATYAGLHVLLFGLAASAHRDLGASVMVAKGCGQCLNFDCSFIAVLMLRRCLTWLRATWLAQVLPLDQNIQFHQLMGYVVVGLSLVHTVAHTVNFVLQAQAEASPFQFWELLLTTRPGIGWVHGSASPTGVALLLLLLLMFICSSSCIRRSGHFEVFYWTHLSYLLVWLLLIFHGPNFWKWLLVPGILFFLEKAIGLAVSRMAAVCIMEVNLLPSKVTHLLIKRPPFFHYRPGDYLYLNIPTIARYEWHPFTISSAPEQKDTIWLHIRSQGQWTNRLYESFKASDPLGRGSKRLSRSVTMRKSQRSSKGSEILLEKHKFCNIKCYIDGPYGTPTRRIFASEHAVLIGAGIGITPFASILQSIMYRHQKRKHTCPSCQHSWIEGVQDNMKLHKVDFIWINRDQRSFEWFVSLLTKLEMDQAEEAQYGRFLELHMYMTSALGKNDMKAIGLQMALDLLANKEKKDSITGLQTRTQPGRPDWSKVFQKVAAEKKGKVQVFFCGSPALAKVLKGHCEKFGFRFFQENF

The structures appear in SMILES notation. Activity calls are given as the source filed them. Unless noted, no rule for the calls is given here.

Sequence of Torsin-1A (Homo sapiens) (O14656 whole entry, looked up): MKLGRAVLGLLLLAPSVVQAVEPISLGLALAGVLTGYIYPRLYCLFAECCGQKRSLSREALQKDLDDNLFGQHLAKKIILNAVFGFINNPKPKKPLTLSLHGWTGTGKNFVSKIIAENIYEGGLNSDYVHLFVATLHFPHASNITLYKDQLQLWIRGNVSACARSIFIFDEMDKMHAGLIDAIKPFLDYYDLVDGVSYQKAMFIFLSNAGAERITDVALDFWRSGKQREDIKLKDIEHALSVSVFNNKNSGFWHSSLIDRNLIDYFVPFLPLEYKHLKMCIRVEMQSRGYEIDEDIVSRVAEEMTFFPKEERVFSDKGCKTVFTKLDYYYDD
Sequence of NADPH oxidase 2 (Homo sapiens) (P04839 whole entry, looked up): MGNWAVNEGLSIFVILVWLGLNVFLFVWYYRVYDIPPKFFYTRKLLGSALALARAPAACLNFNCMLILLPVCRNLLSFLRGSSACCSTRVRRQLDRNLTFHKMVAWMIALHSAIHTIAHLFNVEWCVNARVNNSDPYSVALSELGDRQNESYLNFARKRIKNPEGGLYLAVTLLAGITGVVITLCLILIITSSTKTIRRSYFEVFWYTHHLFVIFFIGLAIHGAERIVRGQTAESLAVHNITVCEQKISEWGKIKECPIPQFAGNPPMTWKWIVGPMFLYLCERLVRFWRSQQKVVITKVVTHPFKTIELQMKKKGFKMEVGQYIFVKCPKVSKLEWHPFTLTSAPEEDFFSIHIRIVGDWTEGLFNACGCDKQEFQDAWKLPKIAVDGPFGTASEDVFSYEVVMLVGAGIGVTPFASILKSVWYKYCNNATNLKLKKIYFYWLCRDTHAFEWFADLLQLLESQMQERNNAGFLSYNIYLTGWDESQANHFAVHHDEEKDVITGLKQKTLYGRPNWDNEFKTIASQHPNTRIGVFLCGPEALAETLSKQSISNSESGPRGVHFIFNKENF

Regarding `NC(=O)NCC#Cc1ccc2c(c1)[C@]1(C(=O)N2)[C@H](c2ccc(O)cc2)N2[C@H](c3ccccc3)[C@H](c3ccccc3)OC(=O)[C@H]2[C@@H]1C(N)=O`, the composite z-score in assay [1] is -0.0353; in assay [6], -0.928; in assay [7], -0.105; in [8], -1.49; in [9] it was -1.74; in assay [10], 0.0139. The molecule further showed a composite z-score in assay [12] of -0.127. For the same molecule, the z-score was -0.281 (inactive) in [2]; -0.125 (inactive) in assay [3]; -0.0515 (inactive) in assay [4]; 0.143 (inactive) in assay [5]; 0.373 (inactive) in assay [11]; 0.792 (inactive) in assay [13]. Moreover, the z-score in assay [14] is 0.215 (inactive); in [15] it was 1.15 (inactive); in assay [16], 0.319 (inactive); in [17] it was 0.112; in [18] it was 0.408 (inactive); in assay [19] it was -0.571 (inactive). In addition, in [20], the z-score is -0.72.

`COCCOC(=O)N1C(=O)[C@@]2(c3cc(C#Cc4ccc(OC)cc4)ccc31)[C@H](c1ccc(OCCO)cc1)N1[C@H](c3ccccc3)[C@H](c3ccccc3)OC(=O)[C@H]1[C@@H]2C(N)=O`: the composite z-score came to 0.41 in assay [1]; 0.879 in assay [6]; 0.187 in [7]; 0.428 in assay [8]; 0.835 in [9]; 1.96 in assay [10]. For the same molecule, the composite z-score in assay [12] is 0.291. Besides, the z-score was -2.73 (inactive) in [2]; 0.854 (inactive) in assay [3]; -1.15 (inactive) in assay [4]; -1.28 (inactive) in assay [5]; 0.629 (inactive) in [11]; 5.54 (inactive) in [13]. Also, the z-score is 2.19 (inactive) in assay [14]; 0.528 (inactive) in assay [15]; 0.924 (inactive) in assay [16]; -0.141 in [17]; 1.49 (inactive) in assay [18]; 1.03 (inactive) in assay [19]. Further, the z-score in assay [20] came out at 1.85.

For `OCc1ccc(-c2cc[n+](Cc3cccc(OC(F)(F)F)c3)cc2)cc1`, the composite z-score is 0.252 in [1]; 1.24 in assay [6]; -0.0221 in [7]; 1.18 in assay [8]; 1.12 in [9]; 1.98 in assay [10]. In addition, the composite z-score in assay [12] came out at 0.423. The z-score in assay [2] is -1.64 (inactive); in assay [3] it was -0.473 (inactive); in [4], -0.374 (inactive); in assay [5], -0.119 (inactive); in [11] it was 0.0027 (inactive); in assay [13], 0.51 (inactive). For the same molecule, the z-score in assay [14] was 0.409 (inactive); in assay [15] it was -0.445 (inactive); in [16], -0.0616 (inactive); in assay [17], -0.104; in [18], -0.316 (inactive); in [19] it was -0.0783 (inactive). Further, the z-score in assay [20] was -3.79.

Turning to `CO[C@H]1O[C@H](CO)[C@@H](OC(=O)Nc2cccc(F)c2)[C@H](OC(=O)Nc2ccc3c(c2)OCO3)[C@H]1OC(=O)Nc1ccc2c(c1)OCO2`, the composite z-score was 0.146 in assay [1]; -0.0782 in assay [6]; 0.0155 in [7]; 0.967 in assay [8]; 1.2 in assay [9]; 1.52 in assay [10]. Further, in [12], the composite z-score worked out at 0.236. Moreover, the z-score in [2] is -2.58 (inactive); in assay [3] it was -0.905 (inactive); in assay [4], 0.195 (inactive); in assay [5], -0.724 (inactive); in assay [11] it was 0.903 (inactive); in [13], 6.15 (inactive). In addition, the z-score in assay [14] is 0.462 (inactive); in [15], 0.521 (inactive); in [16] it was 0.643 (inactive); in assay [17], -0.0353; in assay [18] it was -3.15 (inactive); in assay [19], -0.681 (inactive). In addition, in [20], the z-score was -2.02.

On to `C=CCOC(=O)[C@@H]1[C@H]2C(=O)O[C@H](c3ccccc3)[C@H](c3ccccc3)N2[C@H](c2ccc(OCCOC(=O)[C@H]3C[C@H]4C(=O)N[C@@H](Cc5ccccc5)C(=O)N4[C@H]3c3cccc(OCCO)c3)cc2)[C@@]12C(=O)Nc1ccc(I)cc12`, for which the composite z-score amounted to 0.776 in assay [1]; 0.502 in assay [6]; 0.294 in assay [7]; 0.787 in assay [8]; 0.959 in [9]; 2.02 in assay [10]. The same molecule yielded a composite z-score in assay [12] of 0.403. Also, the z-score in assay [2] was -0.467 (inactive); in assay [3] it was -0.787 (inactive); in assay [4], 6.98 (inactive); in assay [5], 11.6 (active); in [11], -0.804 (inactive); in assay [13] it was 1.94 (inactive). Further, the z-score in assay [14] is 1.79 (inactive); in assay [15], -1.66 (inactive); in assay [16] it was 0.619 (inactive); in assay [17] it was 0.652; in assay [18], 2.21 (inactive); in assay [19], 0.45 (inactive). Besides, the z-score in assay [20] is 1.98.
